Results as given in PubChem BioAssay (Tox21).
Several values for one entry are separate records, joined by “and”; a condition that tells them apart may be missing. Equal entries are not always repeated. Records with an inconclusive call do not appear. Entries that show only a call come without a potency. Activity calls are given as the source filed them. Unless noted, the call rests on the fitted dose curve; in most records, active means well fitted curve in the direction sought with a large enough effect in the repeat runs; inconclusive means weak or mixed curves; inactive means no such curve, though single readings can be large; an effect the other way counts as inactive or inconclusive.

Legend:
[1] = target: Aryl hydrocarbon receptor (Homo sapiens) (UniProt P35869); experiment: qHTS assay to identify small molecule that activate the aryl hydrocarbon receptor (AhR) signaling pathway (AID 743085); further: nearly all actives have a fitted effect of over 15% in size; further: potency means the concentration at half of the fitted maximal effect;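 on activation: HG2L7.5c1 human HepG2 liver cells with stably integrated DRE-driven firefly reporter; series mostly up to about 70 µM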
Aryl hydrocarbon receptor (Homo sapiens), sequence (P35869 whole entry, looked up): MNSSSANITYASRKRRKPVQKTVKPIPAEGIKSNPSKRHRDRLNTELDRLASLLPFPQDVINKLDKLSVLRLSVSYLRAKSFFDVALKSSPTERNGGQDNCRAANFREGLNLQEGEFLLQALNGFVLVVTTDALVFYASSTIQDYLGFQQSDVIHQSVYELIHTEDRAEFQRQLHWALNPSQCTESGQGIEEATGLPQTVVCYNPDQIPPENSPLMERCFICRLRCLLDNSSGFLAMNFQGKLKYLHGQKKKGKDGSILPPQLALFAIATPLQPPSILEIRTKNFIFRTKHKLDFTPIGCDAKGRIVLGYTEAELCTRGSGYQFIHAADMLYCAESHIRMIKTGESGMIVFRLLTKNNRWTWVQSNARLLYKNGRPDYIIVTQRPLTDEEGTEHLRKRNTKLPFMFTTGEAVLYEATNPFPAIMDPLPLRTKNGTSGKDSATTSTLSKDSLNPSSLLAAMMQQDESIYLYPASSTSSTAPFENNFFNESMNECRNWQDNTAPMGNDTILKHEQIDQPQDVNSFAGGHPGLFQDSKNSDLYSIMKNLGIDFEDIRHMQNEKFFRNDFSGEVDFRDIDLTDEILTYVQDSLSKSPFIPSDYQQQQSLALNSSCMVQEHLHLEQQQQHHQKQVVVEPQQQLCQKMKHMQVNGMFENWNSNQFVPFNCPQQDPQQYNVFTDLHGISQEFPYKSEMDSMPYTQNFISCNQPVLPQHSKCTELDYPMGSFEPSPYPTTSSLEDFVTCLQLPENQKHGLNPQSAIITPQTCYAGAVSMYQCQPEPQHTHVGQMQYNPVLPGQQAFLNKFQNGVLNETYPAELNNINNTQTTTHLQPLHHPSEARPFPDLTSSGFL
Procedure, shortened: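 Reporter assay in engineered HepG2 line HG2L7.5c1, whose plasmid carries twenty dioxin responsive elements upstream of firefly luciferase. Treatment lasted 24 h at 37C; ONE-Glo luminescence gauged induction.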

[2] = qHTS assay to identify small molecule that activate the aryl hydrocarbon receptor (AhR) signaling pathway - cell viability counter screen (AID 743086); further: nearly all actives have a fitted effect of over 45% in size; further: potency means the concentration at half of the fitted maximal effect
Procedure, shortened: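 Cytotoxicity counter screen: CellTiter-Fluor signal (30 min, 37 C) in 4000 HepG2 cells/well carrying the DRE-luciferase reporter, following 24 h compound exposure at 37 C.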

[3] = qHTS assay to identify small molecule antagonists of the peroxisome proliferator-activated receptor gamma (PPARg) signaling pathway - cell viability counter screen (AID 743194); further: nearly all actives have a fitted effect of over 55% in size; further: potency means the concentration at half of the fitted maximal effect
Procedure, shortened: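 Viability was measured as CellTiter-Glo luminescence in GeneBLAzer PPARg UAS-bla HEK293H cells. These cells had been exposed 17 h at 37 C to compounds together with rosiglitazone at 50 nM final, with the beta-lactamase readout taken in the same wells.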

[4] = qHTS assay for small molecule agonists of the antioxidant response element (ARE) signaling pathway - cell viability counter screen (AID 743203; calls by dose curve; further: nearly all actives have a fitted effect of over 55% in size; further: potency means the concentration at half of the fitted maximal effect)
Procedure, shortened: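 Parallel cytotoxicity read-out for the ARE-bla screen: HepG2 reporter cells, 16 hrs with compounds, then CellTiter-Glo luminescence.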

[5] = qHTS assay for small molecule activators of the heat shock response signaling pathway - cell viability counter screen (AID 743209); further: nearly all actives have a fitted effect of over 50% in size; further: potency means the concentration at half of the fitted maximal effect
Procedure, shortened: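 To flag cytotoxic compounds, HSE-bla HeLa cells plated at 1500 cells/well were dosed for 5 h at 37 C, followed by the reporter FRET read and then CellTiter-Glo, with luminescence recorded 30 min after reagent addition.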

[6] = qHTS assay to identify small molecule agonists of the peroxisome proliferator-activated receptor delta (PPARd) signaling pathway - cell viability counter screen (AID 743211); further: nearly all actives have a fitted effect of over 55% in size; further: potency means the concentration at half of the fitted maximal effect
Procedure, shortened: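 Multiplexed format: after the 2 h room-temperature LiveBLAzer B/G FRET step, CellTiter-Glo was added to the same wells. Luminescence after 30 min gave cell viability; compound exposure was 17 h at 37C.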

[7] = qHTS assay to identify small molecule agonists of the farnesoid-X-receptor (FXR) signaling pathway - cell viability counter screen (AID 743218); further: nearly all actives have a fitted effect of over 45% in size; further: potency means the concentration at half of the fitted maximal effect
Procedure, shortened: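 Same-well cytotoxicity check on FXR-UAS-bla HEK 293T cells: 5 h attachment, 16 h compound at 37 C, CellTiter-Glo luminescence read at room temperature after 30 min.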

[8] = qHTS assay to identify small molecule antagonists of the farnesoid-X-receptor (FXR) signaling pathway - cell viability counter screen (AID 743221; active means well fitted cell-killing curve with a large enough effect in the repeat runs, not every such curve was filed as active; further: nearly all actives have a fitted effect of over 50% in size; further: potency means the concentration at half of the fitted maximal effect)
Procedure, shortened: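 CellTiter-Glo, 30 min RT, luminescence; same wells as the LiveBLAzer FRET read. Cells: FXR-UAS-bla HEK 293T. Treatment: compound with chenodeoxycholic acid 50 uM final, 16 h at 37 C.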

[9] = target: Vitamin D3 receptor (Homo sapiens) (UniProt P11473); experiment: qHTS assay to identify small molecule antagonists of the vitamin D receptor (VDR) signaling pathway (AID 743223; active means well fitted inhibition curve with a large enough effect in the signal ratio in the repeat runs, not every such curve was filed as active; the % refers to the signal ratio; further: potency means the concentration at half of the fitted maximal effect)
Vitamin D3 receptor (Homo sapiens), sequence (P11473 whole entry, looked up): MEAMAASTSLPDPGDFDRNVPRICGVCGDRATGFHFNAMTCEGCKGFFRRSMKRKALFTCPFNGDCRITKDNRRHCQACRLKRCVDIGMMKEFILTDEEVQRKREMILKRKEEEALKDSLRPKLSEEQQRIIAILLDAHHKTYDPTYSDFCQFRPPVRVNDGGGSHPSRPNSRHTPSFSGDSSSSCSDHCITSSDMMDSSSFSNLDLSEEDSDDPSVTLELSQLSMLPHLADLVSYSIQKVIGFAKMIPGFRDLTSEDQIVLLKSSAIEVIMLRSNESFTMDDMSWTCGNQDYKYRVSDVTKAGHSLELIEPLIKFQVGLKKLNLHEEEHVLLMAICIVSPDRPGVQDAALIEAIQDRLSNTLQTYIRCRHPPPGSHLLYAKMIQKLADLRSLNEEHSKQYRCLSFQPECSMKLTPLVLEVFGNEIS
Procedure, shortened: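 After VDR-bla cells are plated and left 4 h at 37C, DMSO-dissolved compounds and 3 nM (final) calcitriol agonist are added. Incubation continues 16 h at 37C; FRET beta-lactamase substrate then develops 2 h at room temperature.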

[10] = qHTS assay to identify small molecule agonists of the vitamin D receptor (VDR) signaling pathway - cell viability counter screen (AID 743224); further: nearly all actives have a fitted effect of over 50% in size; further: potency means the concentration at half of the fitted maximal effect
Procedure, shortened: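 Counter screen for cytotoxicity: VDR-bla cells at 2,000 cells/well, 16 h compound exposure, then CellTiter-Glo luminescence after the beta-lactamase measurement.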

[11] = qHTS assay for small molecule agonists of the antioxidant response element (ARE) signaling pathway (AID 743202; active means well fitted activation curve with a large enough effect in the signal ratio in the repeat runs, not every such curve was filed as active; the % refers to the signal ratio; further: potency means the concentration at half of the fitted maximal effect)
Procedure, shortened: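 Beta-lactamase reporter activity, read as fluorescence intensity, reflects ARE/Nrf2 pathway induction in HepG2 cells after 16 h compound exposure at 37 C; substrate loading was 2 h at room temperature.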

[12] = qHTS assay for small molecule activators of the heat shock response signaling pathway (AID 743210; active means well fitted activation curve with a large enough effect in the signal ratio in the repeat runs, with a control signal flat, not every such curve was filed as active; the % refers to the signal ratio;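 further: HeLa cells with beta-lactamase reporter driven by heat shock elements; series mostly up to about 63 µM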)
Procedure, shortened: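 Fluorescence from a cleaved B/G FRET substrate (2.5 h, room temp) reports HSE-driven beta-lactamase in HeLa cells treated 5 h at 37 C with DMSO-dissolved compounds.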

[13] = target: Peroxisome proliferator-activated receptor delta (Homo sapiens) (UniProt Q03181); experiment: qHTS assay to identify small molecule agonists of the peroxisome proliferator-activated receptor delta (PPARd) signaling pathway (AID 743212; calls by dose curve;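 further: HEK293H cells with PPARd UAS beta-lactamase reporter GeneBLAzer system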)
Peroxisome proliferator-activated receptor delta (Homo sapiens), sequence (Q03181 whole entry, looked up): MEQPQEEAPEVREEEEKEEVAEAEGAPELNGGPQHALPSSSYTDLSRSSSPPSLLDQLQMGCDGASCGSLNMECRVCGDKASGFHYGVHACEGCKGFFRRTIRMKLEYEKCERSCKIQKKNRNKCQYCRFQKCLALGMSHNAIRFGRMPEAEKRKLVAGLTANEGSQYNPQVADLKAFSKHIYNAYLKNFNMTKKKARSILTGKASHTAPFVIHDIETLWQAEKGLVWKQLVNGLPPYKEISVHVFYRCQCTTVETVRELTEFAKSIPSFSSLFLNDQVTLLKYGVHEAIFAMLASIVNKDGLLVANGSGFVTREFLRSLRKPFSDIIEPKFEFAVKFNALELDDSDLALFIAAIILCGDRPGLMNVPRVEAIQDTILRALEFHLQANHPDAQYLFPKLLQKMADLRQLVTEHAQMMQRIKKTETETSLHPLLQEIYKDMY
Procedure, shortened: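 Steps: seed PPARd-bla HEK293H cells; incubate 5 h, 37 C, 5% CO2; add compounds in DMSO; incubate, 37 C; add LiveBLAzer B/G FRET substrate; hold 2 h at room temperature; measure fluorescence.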

[14] = target: Peroxisome proliferator-activated receptor delta (Homo sapiens) (UniProt Q03181); experiment: qHTS assay to identify small molecule antagonists of the peroxisome proliferator-activated receptor delta (PPARd) signaling pathway (AID 743215; active means well fitted inhibition curve with a large enough effect in the signal ratio in the repeat runs, not every such curve was filed as active; the % refers to the signal ratio;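 further: cells stimulated with agonist L165041 at 300 nM final during compound exposure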; further: potency means the concentration at half of the fitted maximal effect)
Procedure, shortened: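 Screen format: qHTS, antagonist mode. HEK293H PPARd-bla cells received compound and 300 nM L165041 (final), 17 h, 37 C. Beta-lactamase detected via FRET substrate fluorescence, 2 h, room temperature.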

[15] = target: Bile acid receptor (Homo sapiens) (UniProt Q96RI1); experiment: qHTS assay to identify small molecule agonists of the farnesoid-X-receptor (FXR) signaling pathway (AID 743220; active means well fitted activation curve with a large enough effect in the signal ratio in the repeat runs, not every such curve was filed as active; the % refers to the signal ratio)
Bile acid receptor (Homo sapiens), sequence (Q96RI1 whole entry, looked up): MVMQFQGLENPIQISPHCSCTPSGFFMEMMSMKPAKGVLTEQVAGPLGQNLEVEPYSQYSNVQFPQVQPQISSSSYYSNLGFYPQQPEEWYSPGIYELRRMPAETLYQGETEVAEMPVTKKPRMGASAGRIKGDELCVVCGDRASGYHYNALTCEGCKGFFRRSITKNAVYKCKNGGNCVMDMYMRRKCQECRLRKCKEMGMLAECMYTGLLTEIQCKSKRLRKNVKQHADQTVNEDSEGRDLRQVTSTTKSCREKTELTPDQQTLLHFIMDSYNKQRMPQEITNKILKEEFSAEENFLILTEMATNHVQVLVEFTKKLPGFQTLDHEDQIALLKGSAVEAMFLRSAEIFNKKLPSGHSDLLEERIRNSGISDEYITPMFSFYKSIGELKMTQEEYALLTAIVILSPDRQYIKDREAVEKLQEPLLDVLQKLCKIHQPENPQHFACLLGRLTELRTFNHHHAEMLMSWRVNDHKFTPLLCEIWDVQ
Procedure, shortened: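 FXR-UAS-bla HEK 293T cells carrying a UAS-driven beta-lactamase reporter were plated for 5 h at 37C/5% CO2, then exposed to DMSO-dissolved Tox21 10K compounds for 16 h at 37C. A LiveBLAzer B/G FRET substrate was loaded for 2 h at room temperature before fluorescence reading.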

[16] = qHTS assay to identify small molecule antagonists of the peroxisome proliferator-activated receptor delta (PPARd) signaling pathway - cell viability counter screen (AID 743213); further: nearly all actives have a fitted effect of over 50% in size; further: potency means the concentration at half of the fitted maximal effect
Procedure, shortened: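 In this counter screen, HEK293H cells carrying a UAS-beta-lactamase reporter are co-treated with test compounds and 300 nM L165041 (final) for 17 h at 37 C; cell viability is quantified by CellTiter-Glo luminescence.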

[17] = target: Bile acid receptor (Homo sapiens) (UniProt Q96RI1); experiment: qHTS assay to identify small molecule antagonists of the farnesoid-X-receptor (FXR) signaling pathway (AID 743217; active means well fitted inhibition curve with a large enough effect in the signal ratio in the repeat runs, not every such curve was filed as active; the % refers to the signal ratio; further: potency means the concentration at half of the fitted maximal effect)
Procedure, shortened: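 Quantitative HTS, beta-lactamase reporter format: FXR-UAS-bla HEK 293T cells co-treated 16 h at 37 °C with compounds and 50 uM final chenodeoxycholic acid, then read by B/G FRET fluorescence.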

[18] = target: Vitamin D3 receptor (Homo sapiens) (UniProt P11473); experiment: qHTS assay to identify small molecule agonists of the vitamin D receptor (VDR) signaling pathway (AID 743222; calls by dose curve)
Procedure, shortened: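 Using LiveBLAzer B/G FRET detection, agonism was scored in VDR-bla cells exposed overnight (16 h, 37C) to DMSO-dissolved compounds; substrate incubation was 2 h at room temperature.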

Row | SMILES | Potency [1] | Potency [2] | Potency [3] | Potency [4] | Potency [5] | Potency [6] | Potency [7] | Potency [8] | Potency [9] | Potency [10] | Potency [11] | Potency [12] | Potency [13] | Potency [14] | Potency [15] | Potency [16] | Potency [17] | Potency [18]
1 | CCCCCCCC[P+](CCCCCCCC)(CCCCCCCC)CCCCCCCC | inactive | 19.2 µM (active) | 4.34 µM (active) | 10.8 µM (active) | 5.46 µM (active) | 5.46 µM (active) | 8.65 µM (active) | 17.3 µM (active) | 19.4 µM (active) | 3.45 µM (active) | – | – | – | – | – | – | – | –
2 | O=C(O)c1cc(O)c2c(c1)C(=O)c1cccc(O)c1C2=O | inactive | inactive | inactive | – | inactive | inactive | inactive | inactive | – | inactive | 25.1 µM (active) | inactive | inactive | inactive | – | – | – | –
3 | Cc1c(C)c2c(c(C)c1OC(=O)CCC(=O)O)CC[C@@](C)(CCC[C@H](C)CCC[C@H](C)CCCC(C)C)O2 | inactive | inactive | inactive | inactive | inactive | – | inactive | inactive | – | inactive | – | inactive | inactive | inactive | inactive | – | – | –
4 | C=CC(=O)OCC(CO)(COC(=O)C=C)COC(=O)C=C | inactive | 13.7 µM (active) and 27.3 µM (active) | 11 µM (active) and 4.36 µM (active) | 61.3 µM (active) and 30.6 µM (active) | 3.9 µM (active) and 2.45 µM (active) | 6.94 µM (active) and 11 µM (active) | 19.6 µM (active) and 17.4 µM (active) | 34.8 µM (active) and 30.9 µM (active) | – | 12.3 µM (active) and 13.8 µM (active) | – | – | – | – | – | 19.6 µM (active) and 13.8 µM (active) | – | –
5 | Oc1cccc2cc3cccc(O)c3c(O)c12 | inactive | inactive | inactive | inactive | inactive | inactive | inactive | inactive | – | inactive | – | – | inactive | – | inactive | – | inactive | –
6 | CC(C)(C)C(=O)OCOC(=O)C1N2C(=O)CC2S(=O)(=O)C1(C)C (stereo unspecified) | inactive | inactive | inactive | inactive | inactive | – | inactive | inactive | – | inactive | – | – | inactive | 2.11 µM (active) | inactive | inactive | – | –
7 | Cc1ccc(-n2nc(C(C)(C)C)cc2NC(=O)Nc2ccc(OCCN3CCOCC3)c3ccccc23)cc1 | 15 µM (active) | inactive | inactive | inactive | – | – | – | – | – | inactive | inactive | inactive | – | – | inactive | – | 16.8 µM (active) | –
8 | OCCCCCCCCCCCCBr | inactive | inactive | inactive | inactive | inactive | inactive | inactive | inactive | – | inactive | – | – | inactive | – | inactive | – | – | inactive
9 | CCCC(c1cc(C(C)(C)C)c(O)cc1C)c1cc(C(C)(C)C)c(O)cc1C | inactive | inactive | 17.6 µM (active) | 17.4 µM (active) | 12.5 µM (active) | 11.1 µM (active) | 12.5 µM (active) | 19.7 µM (active) | – | 7.86 µM (active) | – | – | – | – | – | 19.7 µM (active) | – | –
10 | N=C1C=CC(=C(c2ccc(N)cc2)c2ccc(N)cc2)C=C1 | inactive | 17.2 µM (active) | 6.92 µM (active) | 61.1 µM (active) | 30.9 µM (active) | – | – | inactive | – | – | – | – | inactive | – | – | – | – | –
